Assay outcomes from PubChem BioAssay.
PP5 inh: blocks human protein phosphatase 5 activity. purified PP5c, OMFP substrate fluorescence. 320,000 compounds, 0.18% hits. inhibition, % at 6.7 µM;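 active = inhibition above the campaign's mean inhibition across all tested compounds plus 3 SD, cut at about 9.5% in these data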;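 also: 0% = DMSO only and 100% = 100 µM cantharidin control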
ATG4B inh: ATG4B (human) cysteine protease inhibition; Q9Y4P1; ATG4B cleavage of LC3-PLA2, NBD-HPC fluorescence, 1 h; inhibition, % at 8.33 µM; 340,000 compounds, 0.51% hits; AID 504462; in the data active = inhibition above about 40%
H9c2 protect: myocardial damage modulation in H9c2 cells. H9c2 cardiomyocytes, H2O2 injury protection, ATPLite, 2 h. protection from H2O2 cell death, % at 20 µM. 360,000 compounds, 0.63% hits. AID 588492;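 active = compounds giving at least 50% protection of heart cells from peroxide-induced death in the single-dose screen, raw or plate-pattern-corrected value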;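 also: 0% = DMSO wells with peroxide and 100% = DMSO wells without peroxide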
PP1 counter: blocks human PP1-alpha phosphatase, a PP5 counter-screen | P62136 | purified PP1alpha, OMFP fluorescence | inhibition, % at 6.7 µM | 320,000 compounds, 0.9% hits | AID 2235;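 active = inhibition above the mean inhibition of all tested compounds plus 3 SD, computed separately for each screening campaign, cut at about 15% in these data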
Target sequence (P62136 whole entry, looked up): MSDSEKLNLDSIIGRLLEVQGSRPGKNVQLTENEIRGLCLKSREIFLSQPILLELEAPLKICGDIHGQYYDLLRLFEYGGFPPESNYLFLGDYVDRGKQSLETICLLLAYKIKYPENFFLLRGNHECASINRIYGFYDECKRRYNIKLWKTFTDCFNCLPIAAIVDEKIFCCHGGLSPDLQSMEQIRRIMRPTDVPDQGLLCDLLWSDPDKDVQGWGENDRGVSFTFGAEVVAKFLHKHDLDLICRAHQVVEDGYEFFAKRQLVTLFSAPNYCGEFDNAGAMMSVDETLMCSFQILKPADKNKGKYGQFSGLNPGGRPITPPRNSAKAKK
PP1 inh confirm: human PP1 phosphatase inhibition, confirmation. shares compounds with PP1 counter. purified PP1alpha, OMFP substrate fluorescence. inhibition, % at 6.7 µM. 1,900 compounds, 52% hits;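 active = mean PP1 inhibition above a set limit taken from the earlier primary screen, cut at about 15% in these data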
PP5 inh counter: counter-screen for PP1 inhibitors: human PP5 phosphatase inhibition. 1,900 compounds, 4% hits. shares compounds with PP1 counter. purified PP5c, OMFP fluorescence. AID 2360. inhibition, % at 6.7 µM;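 active = mean PP5 inhibition over triplicate wells above about 9.5% taken from the earlier PP1 screen, limit read from the data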
* = called active by the depositor; nt = no result given. An excerpt weighted towards active compounds, which were near 1.9% of everything screened.

SMILES	PP5 inh	ATG4B inh	H9c2 protect	PP1 counter	PP1 inh confirm	PP5 inh counter
O=C(/C=C/c1ccc(Br)cc1)c1ccc(NC(=O)c2ccco2)cc1	1	-2	-1	22*	22*	1
CCOC(=O)c1ccc(NC(=O)CSc2nnc(CCc3ccc(C)o3)n2-c2ccccc2)cc1	3	2	-2	19*	14	-3
O=C1Nc2ccccc2C1=Nc1ccc(F)cc1	-1	4	-2	0	nt	nt
COc1ccc(NC(=O)NNC(=O)c2ccc(-c3ccccc3)cc2)cc1	-2	-3	-1	28*	22*	-6
Cc1cccc(-c2nn(-c3ccccc3)cc2C(=O)N2CCN(C3CCS(=O)(=O)C3)CC2)c1 (centres undefined)	0	-11	-4	-2	nt	nt
O=C(Nc1ccccn1)c1cc2cc([N+](=O)[O-])ccc2s1	-2	-2	-14	21*	18*	-4
COc1ccc([N+](=O)[O-])cc1NCC(=O)Nc1cc(S(=O)(=O)N2CCCCC2)ccc1C	-1	-8	-11	-1	nt	nt
Cn1c(=O)c2c(nc(CN3CCN(C(=O)c4ccco4)CC3)n2CCc2ccccc2)n(C)c1=O	2	-10	3	2	nt	nt
CC(=O)Oc1ccc2c(=O)c(Oc3ccccc3[N+](=O)[O-])coc2c1	1	-11	2	56*	0	1
CCOc1cccc2c1OC1(C)CC2NC(=O)N1c1cccc(C(=O)NCc2ccccn2)c1 (centres undefined)	2	5	0	1	nt	nt
CC(=O)c1sc2c(c1OC(=O)c1ccc(Cl)cc1Cl)c(=O)n(-c1ccccc1)c(=S)n2-c1ccccc1	-1	-2	-7	38*	10	-2
Cc1ccc(CCNC(=O)C2CCN(S(=O)(=O)c3ccc4c(c3)NC(=O)CO4)CC2)cc1	2	-20	-2	1	nt	nt
O=C(O)c1ccc(N/N=C/c2ccc(OC(=O)c3cccc(Cl)c3)cc2)cc1	1	15	3	52*	14	-1
CCC(C)NC(=O)c1cn(CC)c2ccc(S(=O)(=O)N3CCCCCC3)cc2c1=O (centres undefined)	0	-4	3	0	nt	nt
Cc1cccc(/C(N)=N/OC(=O)Cc2cccc3ccccc23)c1	2	2	-4	-2	nt	nt
O=C(Nc1nc(-c2cccnc2)cs1)c1ccccc1Cl	0	3	2	20*	23*	-6
Cc1cc(C(=O)CN2C(=O)C(=O)N(Cc3ccco3)C2=O)c(C)n1CCc1ccccc1	-1	-16	-5	3	nt	nt
CCc1nnc2sc(-c3ccc(NC(=O)CSc4ccc(Cl)cc4)cc3)nn12	2	-3	1	3	nt	nt
N#C/C(=C/c1ccc(-c2ccc(S(N)(=O)=O)cc2)o1)c1nc2ccccc2s1	-2	32	23	20*	22*	-7
Cc1cc(NC(=O)CSc2ccnc(=O)[nH]2)no1	1	2	5	-2	nt	nt
Oc1c(C(c2ccccn2)N2CCCCC2)cc(Cl)c2cccnc12 (centres undefined)	5	-1	38	75*	73*	3
Cc1ccc(/C=N/n2c(-c3ccc(Cl)cc3)n[nH]c2=S)s1	2	4	-3	20*	10	-4
COc1ccccc1Cn1c(=S)[nH]c2cc(C(=O)N3CC(C)CC(C)C3)ccc2c1=O (centres undefined)	nt	nt	-13	nt	nt	nt
O=C(O)c1ccccc1NS(=O)(=O)c1ccc(NN=Cc2ccccc2F)c([N+](=O)[O-])c1	nt	40	-3	nt	nt	nt
N#CC1=C2N=C(N)c3c(sc4c3CCCCC4)N2C2=C(C(=O)CCC2)C1c1ccccc1 (centres undefined)	4	-10	25	18*	6	-2
SMILES	PP5 inh	ATG4B inh	H9c2 protect	PP1 counter	PP1 inh confirm	PP5 inh counter
COc1ccc(N(CC(=O)Nc2ccc3c(c2)OCO3)S(=O)(=O)c2ccccc2)cc1OC	0	-9	12	1	nt	nt
CCCCC(=O)Nc1cc(C)c(NC(=O)c2ccco2)cn1	-2	0	1	-1	nt	nt
O=C1c2cccc3c(Cl)ccc(c23)C(=O)N1O	2	4	-4	38*	30*	-6
COc1ccc(CC(=O)Nc2c3c(nn2C(C)(C)C)CS(=O)(=O)C3)cc1OC	-2	6	2	-1	nt	nt
O=C1NC(Cc2ccc(O)cc2)c2nc3cc(F)c(F)cc3c(=O)n2-c2cc3ccccc3cc21 (centres undefined)	nt	nt	18	nt	nt	nt
N=c1c(C(=O)NCc2ccco2)cc2c(=O)n3ccccc3nc2n1Cc1ccc(Cl)cc1	4	-19	19	18*	7	-1
CCOC(=O)C1=C(c2ccccc2)NC(N)=NC1c1ccc(OCc2ccc(Cl)cc2)c(OC)c1 (centres undefined)	5	22	-9	25*	29*	0
